From PubChem BioAssay
Only some compounds are listed: those with a hit (about 18% of all), similar ones and a draw of the others.
PLK1 PBD inh: PLK1 (human) polo-box domain binding inhibition; Plk1 PBD binding of FITC phosphopeptide, fluorescence polarization; 360,000 tested, 2.8% active; Potency, µM, without a hit: max response, negative = inhibition, actives largely listed as inhibitors; further: series mostly up to about 57 µM; nearly all actives have a fitted effect of over 65% in size
DT40 TDP1 CPT: DT40-hTDP1 cell growth loss with CPT; chicken DT40 Tdp1-/-;hTDP1 cells + 20 nM CPT, ATP luminescence, 48 h; Potency, µM (highest dose often 46.2 µM), for inactives: at the highest dose activity change, negative = growth inhibition, hits mostly inhibitors; 420,000 tested, 12% active; AID 686979; further: nearly all actives have a fitted effect of over 55% in size
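Chicken DT40 Tdp1-/- cells complemented with human TDP1, 400 cells/well, exposed to compounds plus 20 nM camptothecin for at least 48 h at 37 C; viability read as ATP content by CellTiter-Glo luminescence.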
VDR inhibitor: vitamin D3 receptor (human) inhibition; VDR-SRC2-3 peptide fluorescence polarization, 2 h; Potency, µM, for the others: max response, negative = inhibition, usual class: inhibitors; 400,000 tested, 0.93% active
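Fluorescence polarization assay measuring small-molecule disruption of VDR binding to the coregulator peptide SRC2-3. Compounds were pin-transferred (23 nl) into the reagent mix and incubated 2 h at room temperature before reading.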
KAT2A inh: inhibitors of human GCN5L2 histone acetyltransferase; Potency, µM (top dose mostly 58.9 µM), inactives show at the highest dose activity change, negative = inhibition, hits mostly inhibitors; AID 504327; 390,000 tested, 0.21% active; Q92830; GCN5L2 HAT assay, ThioGlo1 CoA-SH fluorescence
Target sequence (Q92830 whole entry, looked up): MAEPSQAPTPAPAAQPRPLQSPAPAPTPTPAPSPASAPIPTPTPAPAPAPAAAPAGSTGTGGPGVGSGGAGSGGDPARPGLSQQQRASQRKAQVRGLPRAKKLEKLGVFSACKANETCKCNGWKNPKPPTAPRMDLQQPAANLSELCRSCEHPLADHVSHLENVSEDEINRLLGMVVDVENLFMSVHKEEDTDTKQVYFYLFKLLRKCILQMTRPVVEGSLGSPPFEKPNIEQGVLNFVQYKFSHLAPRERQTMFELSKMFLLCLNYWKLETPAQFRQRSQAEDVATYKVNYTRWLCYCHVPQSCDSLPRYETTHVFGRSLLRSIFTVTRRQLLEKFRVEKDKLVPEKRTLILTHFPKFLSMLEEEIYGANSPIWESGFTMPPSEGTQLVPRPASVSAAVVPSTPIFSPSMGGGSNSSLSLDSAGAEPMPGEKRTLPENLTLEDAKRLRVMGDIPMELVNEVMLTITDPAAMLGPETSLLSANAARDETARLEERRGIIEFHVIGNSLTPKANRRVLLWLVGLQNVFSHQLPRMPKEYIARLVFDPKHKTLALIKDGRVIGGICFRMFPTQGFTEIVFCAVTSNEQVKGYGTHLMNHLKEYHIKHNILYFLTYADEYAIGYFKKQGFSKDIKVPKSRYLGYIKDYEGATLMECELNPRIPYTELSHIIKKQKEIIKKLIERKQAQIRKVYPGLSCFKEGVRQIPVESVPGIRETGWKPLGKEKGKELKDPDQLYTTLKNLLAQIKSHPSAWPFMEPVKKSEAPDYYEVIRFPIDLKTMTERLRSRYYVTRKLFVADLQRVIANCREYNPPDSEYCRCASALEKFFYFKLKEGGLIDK
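Preincubate 20nM GCN5L2 with compound 15 min, RT → add 50uM ThioGlo1 + 75uM H3(1-25) + 70uM acetyl-CoA → read fluorescence 0 and 20 min. Primary qHTS; fluorescent artifacts likely.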
TDP1 cell noCPT: qHTS for Inhibitors of human tyrosyl-DNA phosphodiesterase 1 (TDP1): qHTS in cells in absence of CPT; 420,000 tested, 15% active; Potency, µM (doses to about 46.2 µM), for the others: at the highest dose activity change, negative = growth inhibition, usual class: inhibitors; DT40 Tdp1-/- hTDP1 cells, no CPT, ATP luminescence, 48 h; AID 686978, 2013; further: nearly all actives have a fitted effect of over 55% in size
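Cells were dispensed at 400 per well, compounds added by pin tool, plates incubated ≥48 hr at 37 °C, then CellTiter-Glo added for 30 min at room temperature before luminescence reading. Line: DT40 Tdp1-/- complemented with hTDP1; camptothecin omitted.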
TDP1 block: TDP1 (human) enzyme inhibition | 350,000 tested, 0.28% active | Q9NUW8 | AID 485290 | recombinant TDP1, AlphaScreen DNA substrate cleavage | Potency, µM (top dose mostly 130 µM), for the others: at the highest dose activity change, negative = inhibition, actives largely listed as inhibitors; further: nearly all actives have a fitted effect of over 40% in size
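Compounds were preincubated with Tdp1 (1 nM final) for 15 min at room temperature before substrate (15 nM final) started a 5 min reaction; beads (10 ug/ml final) were then added for 10 min before AlphaScreen detection.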
Starred values were filed as active, the others as inactive; ? = inconclusive; nt = no result given; [ ] = dose if it differs, or a comment. The call rests on the fitted dose curve; in most records, active means well fitted curve in the direction sought with a large enough effect; inconclusive means small, poorly fitted or top-dose-only effect, or another doubt; inactive means no such curve, though single readings can be large; an effect the other way counts as inactive or inconclusive. On the % scale 0 is the no-effect control and ±100 the full control effect; potency means the concentration at half of the fitted maximal effect.

SMILES	PLK1 PBD inh	DT40 TDP1 CPT	VDR inhibitor	KAT2A inh	TDP1 cell noCPT	TDP1 block
O=C(C1CCCN(S(=O)(=O)c2cccc3nsnc23)C1)N1CC=C(c2ccccc2)CC1 (stereo not given)	-3%	13µM*	-10%	?	10µM*	3%
COc1ccc2[nH]c3c(N4CC(C)OC(C)C4)ncnc3c2c1 (stereo not given)	-3%	?	-5%	-8%	15µM*	6%
O=C(NC(=S)NCc1ccccc1)c1cccs1	-17%	23%	?	-19%	10%	3%
Cc1ccccc1NCC(=O)N/N=C/c1c(C)c(C(=O)c2ccc(Cl)cc2)n2ccccc12	10%	16µM*	5%	-9%	16µM*	-1%
CCn1c(SCc2ccccc2C)nc(=O)c2c(C(=O)OC)cc(C3CC3)nc21	nt	12µM*	4%	-8%	15µM*	8%
CC1CCc2c(nc3nc[nH]n3c2=O)C1 (stereo not given)	-1%	3%	15%	-4%[0.501 µM]	-5%	8%
Cc1ccc(N(Cc2ccccc2)C(=O)c2cccc(S(=O)(=O)N3CCOCC3)c2)cc1	-1%	?	1%	-21%	21µM*	0%
C=CCC1NS(=O)(=O)O[C@H](CCCC)[C@@H]1O (stereo not given in full)	?	-16%	-20%	-1%	2%	nt
O=C(NCc1ccncc1)[C@@H]1CCCN1C(=O)[C@H]1CCCN1C(=O)c1ccccc1	-8%	-7%	nt	nt	-27%	nt
CCCCCCn1c(NCC)nc2c1c(=O)n(C)c(=O)n2C	-4%	6.5µM*	6%	-7%	2.6µM*	2%
CC(C)Oc1cccc(-c2cc(C(=O)NN3CCOCC3)c3ccccc3n2)c1	-9%	15µM*	-17%	-18%	10µM*	4%
Cc1cccc(-c2nnc(SCC(=O)C(C)(C)C)n2C)c1	-4%	-22%	2%	-5%	?	0%
NC(=O)c1ccccc1NC(=O)c1ccccc1Cl	-8%	0%	-10%	-15%	?	nt
N#Cc1c(NC(=S)NC(=O)C2CCCC2)sc2c1CCCCC2	-22%	?	-20%	-11%	?	-3%
COc1ccc(C(=O)N2CCc3cc4c(cc3C2C)OCCCO4)cc1 (stereo not given)	-14%	21µM*	2%	-12%	21µM*	nt
CCCN(CCC)C(=O)CC(c1ccccc1)C1CCOC(C)(C)C1 (stereo not given)	-4%	?	-20%	2%	23µM*	-3%
CC(C)CCNC(=S)Nc1ccc(Br)cc1	-9%	?	-3%	-2%	16µM*	3%
O=C(NCc1ccccc1Cl)C1CCCN(c2nc3ccccc3n3cccc23)C1 (stereo not given)	nt	18µM*	6%	-13%	21µM*	5%
O=C(Nc1ccccc1Br)C1CC(=O)N(c2ccc3c4c(cccc24)CC3)C1 (stereo not given)	-18%	23µM*	4%	-2%	21µM*	5%
O=C(Nc1ccc(Nc2ccccc2)cc1)c1ccc(Cl)c([N+](=O)[O-])c1	-1%	13µM*	7%	-12%	10µM*	nt
COc1ccc(NC(=O)CSc2nc3[nH]ncc3c(=O)n2-c2ccccc2OC)cc1OC	-22%	-4%	-14%	-6%	-24%	5%
CC(C)CCn1c(SCC(=O)c2ccccc2)nc2c1c(=O)[nH]c(=O)n2C	-8%	?	-1%	nt	-36%	5%
CCc1ccc2occ(CC(=O)Nc3nnc(C)s3)c2c1	nt	-6%	10%	-5%	-24%	9%
COc1cccc(CNc2nc(NC(C)C)nc3ccsc23)c1OC	-2%	18µM*	nt	nt	21µM*	nt
Cc1cccc(Nc2nc(N)nc(-c3oc4ccccc4c3C)n2)c1	-2%	?	8%	-2%	26µM*	6%
SMILES	PLK1 PBD inh	DT40 TDP1 CPT	VDR inhibitor	KAT2A inh	TDP1 cell noCPT	TDP1 block
CCN(CC)c1cc2c(cc1F)c(=O)c(S(=O)(=O)c1ccc(OC)cc1)cn2Cc1ccccc1	nt	?	14%	-14%	23µM*	1%
Cc1cccc(/C=C(\C#N)c2nc3ccccc3c(=O)[nH]2)c1	nt	?	-18%	-7%	?	2%[2.28 µM]
CCOC(=O)C1=C(CS(=O)(=O)c2ccc(C)c(C)c2)NC(=O)NC1c1ccc(O)cc1 (stereo not given)	-7%	-14%	-9%	0%	-19%	0%
O=C(N/N=C/c1cc([N+](=O)[O-])ccc1O)C12CC3CC(CC(C3)C1)C2	-14%	?	-7%	-7%	23µM*	11%
COc1ccc(CNC(=O)c2c3c(nc4ccccc24)C(=O)N(C2CCCCC2)C3)cc1	nt	12µM*	4%	-6%	15µM*	10%
CCCCCC(O)(c1ccccc1)C(CN1CCOCC1)c1ccccc1 (stereo not given)	-10%	?	17%	-4%	?	nt
O=c1[nH]c(=O)c2[nH]c(=S)n(-c3ccccc3)c2[nH]1	-8%	13%	-6%	nt	-5%	nt
CC1Cc2nc(SCC(=O)Nc3nccs3)n(Cc3ccccc3)c(=O)c2S1 (stereo not given)	-13%	21µM*	4%	-9%	?	5%
C#CCOCCOCCOCCNc1nc(N2CCN(C(=O)CCCCCCCCCCNC(=O)[C@H](CO)n3cc(CCCSC)nn3)CC2)nc(N2CCN(C(=O)CCCCCCCCCCNC(=O)[C@H](CO)n3cc(CCCSC)nn3)CC2)n1	5%	8.2µM*	-10%	-9%	6.5µM*	-7%
N#C/C(=C\c1ccncc1)c1nc2ccccc2[nH]1	-2%	?	0%	-23%	?	8%
CCC(=O)N[C@H]1C=C[C@H](CC(=O)OC)O[C@@H]1CO	-10%	2%	nt	nt	1%	nt
COc1cc(/C(O)=C(\C#N)c2nc3ccccc3[nH]2)cc(OC)c1OC	2%	?	5%	-5%	13µM*	nt
[O][C@H]1[C@@H](O)[C@@H](CO)O[C@@H](O[C@@H]2[C@@H]3OC[C@H]2O[C@H](O[C@@H]2[C@@H](O)[C@H](C[C@@H]4[C@@H]5OC[C@H]4O[CH][C@@H]5O)O[C@H](CO)[C@@H]2OS(=O)(=O)O)[C@@H]3OS(=O)(=O)O)[C@@H]1O	nt	nt	0%	18%	nt	0%
